According to PubChem BioAssay AID1159580 (chemical genetic matrix, 2015):
Several values for one entry are separate records, joined by “and”; a condition that tells them apart may be missing. Equal entries are not always repeated. Among all 5,500 compounds or so, about 2,000 (36%) were called active. Not shown: some 18% with an inconclusive outcome. Rule as the data show it: active = normalized growth mostly below about 0.91 (no sharp cut-off); inconclusive = no clear call, values can overlap the other calls; inactive = mostly above about 0.92. This is one part of the list.

Assay: chemical genetic growth profiling, strain panel (AID 1159580);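 also: tested at 20 µM; growth read once vehicle control cultures reached saturation at 30 °C; 1 = growth at the plate median or of vehicle wells; lower values mean less growth of the strain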
Conditions: S. cerevisiae deletion strains, growth OD

Measured: normalized growth

CN(C)CCCN1c2ccccc2CCc2ccc(Cl)cc21
active: locus YAL021C, strain ccr4, stronger effect = lower value 0.899 | locus YAL026C, strain drs2, stronger effect = lower value 0.77 | locus YBR021W, strain FUR4, stronger effect = lower value 0.561 | locus YDL035C, strain GPR1, stronger effect = lower value 0.824 | locus YDL074C, strain BRE1, stronger effect = lower value 0.674 | locus YDL134C, strain PPH21, stronger effect = lower value 0.812 | locus YDR137W, strain rgp1, stronger effect = lower value 1.21 [resistant] | locus YDR162C, strain NBP2, stronger effect = lower value 0.725 | locus YDR388W, stronger effect = lower value 0.825 | locus YFR010W, strain ubp6, stronger effect = lower value 0.882 | locus YGR135W, strain pre9, stronger effect = lower value 0.784 | locus YGR252W, strain gcn5, stronger effect = lower value 0.527 | locus YHR027C, strain rpn1, stronger effect = lower value 0.915 | locus YIL066C, strain RNR3, stronger effect = lower value 0.836
inactive: locus YAL013W, strain DEP1, stronger effect = lower value 0.92 and 0.962 | locus YAL030W, strain snc1, stronger effect = lower value 1 | locus YAL040C, strain CLN3, stronger effect = lower value 1.02 | locus YBL061C, strain skt5, stronger effect = lower value 1.01 | locus YBR009C, strain hhf1, stronger effect = lower value 0.944 | locus YBR023C, strain chs3, stronger effect = lower value 1.01 | locus YBR171W, strain sec66, stronger effect = lower value 0.99 | locus YBR229C, strain ROT2, stronger effect = lower value 0.975 | locus YBR231C, strain swc5, stronger effect = lower value 1.01 | locus YBR279W, strain paf1, stronger effect = lower value 0.996 | locus YCL011C, strain gbp2, stronger effect = lower value 0.984 | locus YCL016C, strain dcc1, stronger effect = lower value 0.994 | locus YCL029C, strain bik1, stronger effect = lower value 1 | locus YCL061C, strain MRC1 (second series), stronger effect = lower value 0.999 | locus YCL061C, strain MRC1, stronger effect = lower value 1 | locus YCL069W, strain vba3, stronger effect = lower value 1 | locus YCR088W, strain abp1, stronger effect = lower value 1 | locus YDL005C, strain med2, stronger effect = lower value 1.03 | locus YDL040C, strain nat1, stronger effect = lower value 0.998 | locus YDL101C, strain DUN1, stronger effect = lower value 0.977 | locus YDL185W, strain tfp1, stronger effect = lower value 0.984 | locus YDL192W, strain arf1, stronger effect = lower value 0.933 | locus YDR001C, strain nth1, stronger effect = lower value 1.01 | locus YDR069C, strain doa4, stronger effect = lower value 0.919 | locus YDR101C, strain arx1, stronger effect = lower value 1 | locus YDR150W, strain NUM1, stronger effect = lower value 1.01 | locus YDR159W, strain sac3, stronger effect = lower value 1.04 | locus YDR195W, strain ref2 1.07 | locus YDR297W, strain sur2, stronger effect = lower value 1.01 | locus YDR318W, strain mcm21, stronger effect = lower value 0.978 | locus YDR334W, strain swr1, stronger effect = lower value 1.01 | locus YDR335W, strain msn5, stronger effect = lower value 1 | locus YDR392W, strain spt3, stronger effect = lower value 0.93 | locus YDR502C, strain sam2, stronger effect = lower value 0.963 | locus YEL003W, strain gim4, stronger effect = lower value 0.984 | locus YEL037C, strain rad23, stronger effect = lower value 1 | locus YEL061C, strain CIN8 (second series), stronger effect = lower value 1.01 | locus YEL061C, strain CIN8, stronger effect = lower value 0.99 | locus YER002W, strain NOP16, stronger effect = lower value 1.08 | locus YER015W, strain faa2, stronger effect = lower value 0.972 | locus YER016W, strain bim1, stronger effect = lower value 1 | locus YER110C, stronger effect = lower value 0.999 | locus YER111C, strain swi4, stronger effect = lower value 0.994 | locus YER155C, strain BEM2 (second series), stronger effect = lower value 1.01 | locus YER155C, strain BEM2, stronger effect = lower value 1 | locus YER167W, strain BCK2, stronger effect = lower value 0.952 | locus YGL078C, strain dbp3, stronger effect = lower value 0.989 | locus YGL086W, strain mad1, stronger effect = lower value 0.967 | locus YGL167C, strain pmr1, stronger effect = lower value 1 | locus YGL173C, strain kem1, stronger effect = lower value 0.967 | locus YGL227W, strain vid30, stronger effect = lower value 0.993 | locus YGL240W, strain doc1, stronger effect = lower value 1 | locus YGL248W, strain PDE1, stronger effect = lower value 0.917 | locus YGL253W, strain hxk2, stronger effect = lower value 0.971 | locus YHR013C, strain ard1, stronger effect = lower value 0.852 | locus YHR079C, strain IRE1 (second series), stronger effect = lower value 0.992 | locus YHR079C, strain IRE1, stronger effect = lower value 0.981 | locus YHR094C, strain hxt1, stronger effect = lower value 0.993 | locus YHR129C, strain ARP1, stronger effect = lower value 0.986 | locus YHR142W, strain chs7, stronger effect = lower value 0.977 | locus YHR200W, strain rpn10, stronger effect = lower value 0.998 | locus YIL073C, strain SPO22, stronger effect = lower value 0.79 | locus YIL125W, strain kgd1, stronger effect = lower value 0.993 | locus YIR030C, strain dcg1, stronger effect = lower value 0.995 | locus YJL092W, strain hpr5, stronger effect = lower value 1.01 | locus YJL095W, strain BCK1 (second series), stronger effect = lower value 0.997 | locus YJL115W, strain asf1, stronger effect = lower value 0.997 | locus YJL129C, strain trk1, stronger effect = lower value 1.02 | locus YJL134W, strain LCB3, stronger effect = lower value 0.991 | locus YJL154C, strain vps35, stronger effect = lower value 1 | locus YJL164C, strain tpk1, stronger effect = lower value 0.993 | locus YJL166W, strain qcr8, stronger effect = lower value 0.957 | locus YJL168C, strain set2, stronger effect = lower value 0.993 | locus YJL187C, strain SWE1 (second series), stronger effect = lower value 0.887 | locus YJL187C, strain SWE1, stronger effect = lower value 1 | locus YJR043C, strain POL32, stronger effect = lower value 1.01
0.696 (active) and 0.99 (inactive): locus YJL095W, strain BCK1, stronger effect = lower value
0.876 (active) and 1 (inactive): locus YHR030C, strain SLT2, stronger effect = lower value
